Source: PubChem BioAssay (National Center for Advancing Translational Sciences (NCATS))
Pol iota inh: inhibitors of human DNA polymerase iota; Q9UNA4; 1% of 390,000 active; Potency, µM (series often up to 115 µM), most hits filed as inhibitors; Pol iota fluorescent replication assay, 10 min
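Fluorescent replication assay read twice, at 0 min and 10 min after adding 50 nM (final) substrate. Enzyme (10 nM) and compounds were first incubated 15 min at room temperature; enzyme-free buffer wells were negative controls.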
POLB inh: DNA polymerase beta (human) inhibition. P06746. Pol beta primer extension/strand displacement, fluorescence kinetic. Potency, µM (top dose mostly 114 µM), hits mostly inhibitors. AID 485314. 1.3% of 340,000 active
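Enzyme-only controls used 10 nM Pol beta; buffer lacking enzyme served as negative control. Compound preincubated 15 min, then 50 nM substrate added; 0 and 10 min reads at room temperature.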
Pol eta inh: inhibitors of human DNA polymerase eta; Q9Y253; recombinant Pol eta, fluorescent DNA replication assay; Potency, µM (titrated, usually from 114 µM), hits mostly inhibitors; 1.2% of 390,000 active; AID 588591
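Pol eta at 10 nM preincubated with compounds 15 min at room temperature; reaction started with fluorescent substrate (50 nM final) and read kinetically at 0 and 10 min.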
L3MBTL1 block: inhibitors of human L3MBTL1 | Q9Y468 | AlphaScreen L3MBTL1–H3K9me1 peptide binding | Potency, µM (doses to about 57.1 µM), most hits filed as inhibitors | 0.66% of 230,000 active; also: nearly all actives have a fitted effect of over 60% in size
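L3MBTL1 (50 nM) pre-complexed 30 min with biotinylated H3(1-15)K9me1 peptide (75 nM), then compounds added for 30 min at room temperature; AlphaScreen streptavidin donor/nickel chelate acceptor beads (10 ug/mL final) read after 30 min dark incubation.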
Pol kappa inh: blocks human DNA polymerase kappa activity | Potency, µM (series often up to 107 µM), usual class: inhibitors | 0.53% of 400,000 active | Q9UBT6 | purified Pol kappa, fluorescent DNA synthesis assay, 10 min
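First, compounds were pin-transferred onto 10 nM Pol kappa. After 15 min at room temperature, substrate was added to 50 nM final. Fluorescence was then measured kinetically at 0 and 10 min.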
Hits are given with their value; 0 = inactive; ? = inconclusive; - = no result shown; ! = repeats disagree; [ ] = dose if it differs, or a comment. The list is not random: actives were taken first. Their share in the collection is about 2.4%. Calls follow the shape of the dose curve; as a rule, active = well fitted curve in the direction sought with a large enough effect; inconclusive = small, poorly fitted or top-dose-only effect, or another doubt; inactive = no such curve, though single readings can be large; an effect the other way counts as inactive or inconclusive.

SMILES	Pol iota inh	POLB inh	Pol eta inh	L3MBTL1 block	Pol kappa inh
CCCCOC(=O)c1ccc(NC(=O)/C(C#N)=C/c2ccc(C)o2)cc1	?	0	0	-	0
Cc1occc1C(=O)N1CCN(c2ccc([N+](=O)[O-])cc2)CC1	?	39.8µM	0	-	0
Cc1ccc2c(c1)cc1c(=O)n(CC(=O)NC(C)CCc3ccccc3)nc(C)n12 (configuration not stated)	0	0	0	-	0
COC(=O)CCCC1=CC2=CC(=O)C(C)(OC(=O)C3CCCC3)C(=O)C2=CO1 (configuration not stated)	22.4µM	44.7µM	20µM	-	?
Cc1ccc2nc(SCC(=O)NCc3ccccc3Cl)nc(=O)n2c1	0	-	0	0	0
COc1cc(CN2c3ccc(Br)cc3C(=O)CS2(=O)=O)cc(OC)c1	0	-	-	-	0
CC1NC(=O)NC1CCCCCC(=O)NCCc1ccccc1 (configuration not stated)	?	0	0	1.4µM	0
CCOC(=O)c1c(C)[nH]c(CCC(=O)NCc2cc(OC)c(OC)c(OC)c2)c1C	0	0	0	-	0
Cc1ccc(S(=O)(=O)N(CC(O)Cn2c3ccccc3c3ccccc32)c2cccc(C(=O)N(C)C)c2)cc1 (configuration not stated)	89µM	0	0	-	79µM
Clc1ccc(-c2nnc3sc(-c4ccco4)nn23)c(Cl)c1	-	0	-	-	-
Cc1ccc(NC(=O)CN(C)C(=O)Cc2ccc(Cl)c(Cl)c2)cc1	0	0	0	-	0
Nc1ccc(N2CCCCCC2)cc1	-	?	-	18µM	-
COc1ccc(/C=N/NC(=O)c2ccc(NC(C)=O)cc2)cc1COc1ccc(F)cc1F	35.5µM	35.5µM	?	-	0
Cc1ccc(-n2nnnc2SCC(=O)NCCc2ccccc2)cc1C	0	0	?	-	0
COc1ccc2nc(SCC(O)c3cccc(Br)c3)[nH]c2c1 (configuration not stated)	0	0	0	-	0
Nc1ncnc(N)c1NC(=O)c1ccc(OCc2ccccc2)cc1	-	-	0	-	-
CCOc1ccc(C(=O)/C=C/c2cn(CC(O)CN3CCc4ccccc43)c3ccccc23)cc1 (configuration not stated)	0	0	0	-	0
COc1ccc(NC(=O)COc2ccc(/C=C/c3cc[n+](C)cc3)cc2OC)cc1	?	?	0	-	0
COc1ccc(N(CC(=O)NCc2ccco2)S(=O)(=O)c2ccc(C)cc2)cc1OC	0	0	0	-	0
CCN(CC)S(=O)(=O)c1cc(NC(=O)c2ccc3c(c2)NC(=O)C(C)S3)ccc1C (configuration not stated)	0	-	56.2µM	0	0
Cc1ccc(-n2ncc3c(=O)n(-c4cccc(C)c4)c(=O)[nH]c32)cc1	-	-	0	-	-
Cc1ccc(OCC(=O)OC2=C(C(=O)c3ccccc3)N(C)S(=O)(=O)c3ccccc32)cc1	0	0	0	-	0
Cc1cc(C)cc(NC(=O)CSc2ccc(-c3ccco3)nn2)c1	0	0	0	0	0
CC1(C)SC2C(N3C(=O)C(c4ccccc4)NC3(C)C)C(=O)N2C1C(=O)O (configuration not stated)	-	-	-	-	7.08µM
CC1(C)S[C@@H]2[C@H](NC(=O)C(C(=O)O)c3ccccc3)C(=O)N2[C@H]1C(=O)O (some centres not stated)	?	0	0	0	0
SMILES	Pol iota inh	POLB inh	Pol eta inh	L3MBTL1 block	Pol kappa inh
O=C(c1cc(-c2ccco2)nc2ccccc12)N1CCN(Cc2ccccc2)CC1	?	-	?	0	0
COc1cc(NC(=O)c2cc(Cl)ccc2Cl)ccc1NC(=O)c1cc2ccccc2o1	0	?	0	-	0
N#CC1=C(S)N(c2ccccc2)C(c2ccc(-c3ccccc3Cl)o2)NC1=O (configuration not stated)	0	0	44.7µM	0	0
O=C(Cc1ccc(-n2cccc2)cc1)NCc1cccs1	0	45µM	?	0	0
COC1=C/C(=C/c2c(N)n3c(nc2=O)sc2cc(S(C)(=O)=O)ccc23)C=CC1=O	?	0	28µM	0	0
CCN(CC)C(=O)C1=C(C)NC(=O)NC1c1c(F)cccc1Cl (configuration not stated)	0	89µM	0	0	0
Cc1ccc2c(c1)ncc[n+]2CC(=O)c1ccc(F)cc1	0	-	-	-	0
O=C1CSc2ccc(S(=O)(=O)NCc3ccccc3Cl)cc2N1	0	0	?	-	0
O=C(c1ccc(COc2c(F)c(F)c(F)c(F)c2F)o1)N1CCN(Cc2ccc3c(c2)OCO3)CC1	?	45µM	?	0	?
CNc1ccc(Br)cc(C(=O)/C=C/c2ccc(OC)cc2OC)c1=O	11µM	?	45µM	?	?
Cc1ccc(C(C)C)c(OCCSc2nc(-c3ccccc3F)nc3cc(=O)[nH]n23)c1	?	16µM	?	-	0
COc1cccc(NC(=O)CCc2nc(-c3cc(OC)c(OC)c(OC)c3)no2)c1	0	0	0	-	0
COc1cccc(-c2cncnc2NC2CCNCC2)c1	-	-	-	-	0
O=C1/C(=C\c2cc(Br)cc(Br)c2O)SC(=S)N1Cc1ccccc1	3.16µM	35.5µM	79.4µM	-	0
COc1ccc(CCNC(=O)CCc2nc3sc4c(c3c(=O)[nH]2)CCCC4)cc1	?	35µM	?	-	0
CCOC(=O)c1ccc(CN(Cc2ccccc2)S(=O)(=O)c2ccc(C)cc2)cc1	0	?	0	-	0
COc1ccc(CCn2c3c(c(=O)[nH]c2=S)CN(C)CN3)cc1OC	0	-	-	-	0
CCOc1ccc(/C=C2\SC(=S)N(C(C(=O)O)c3ccccc3)C2=O)cc1OC (configuration not stated)	?	0	79.4µM	0	0
Cc1cc(C)nc(NC(=O)c2ccc([N+](=O)[O-])o2)n1	71µM	0	?	0	0
O=[N+]([O-])c1ccc(NN=Cc2ccco2)nc1	44.7µM	-	50.1µM	-	?
CC(O)C(NS(=O)(=O)c1ccc(Cl)cc1)C(=O)OCCOc1ccc(F)cc1 (configuration not stated)	-	-	0	-	-
O=c1cc(-c2ccc(O)cc2)oc2ccccc12	0	28µM	0	0	0
O=C(Nc1nnc2n1CCS2)c1ccc(F)cc1F	0	0	0	-	0
